Compound activity: PubChem BioAssay, National Center for Advancing Translational Sciences (NCATS)
Compounds with a hit are over-represented: about 6.1% of the library has one in this group of screens.
HepG2 tox: kills HepG2 cells in TGF-b inhibitor counter-screen; HepG2 CAGA-GFP viability, ATP luminescence, 18 h; Potency, µM (top dose mostly 46.1 µM), inactives show at the top dose activity change, negative = cytotoxicity, hits mostly cytotoxic; 410,000 tested, 0.76% active
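CellTiter-Glo luminescence gave cytotoxicity after 18 hours at 37 degrees C. The cells were HepG2 CAGA-GFP in 1% FBS DMEM, stimulated with 500 pg/mL TGF-beta after compound addition. %Activity was normalised to no-cell wells (complete cell-killing) and DMSO (no toxicity), and curves were fitted and classified.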
Gal4-VP16 FLuc: Gal4-VP16 reporter inhibition counter-screen; Drosophila S2 Gal4-VP16 UAS-luciferase, luminescence, 20 h; Potency, µM (highest dose often 53.6 µM), without a hit: at the highest dose activity, negative = inhibition, usual class: inhibitors; 310,000 tested, 3.5% active;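 further: Gal4-VP16 expression switched on by copper sulfate through the metallothionein promoter; on the % scale 0 is the no-effect control and ±100 the full control effect; nearly all actives have a fitted effect of over 50% in size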
S2 tox: reduces viability in counter-screen for ATXN expression inhibitors. 400,000 tested, 0.49% active. S2 cells (HEK-293 line with an ATXN2-luciferase reporter) viability, CellTiter-Fluor protease fluorescence, 24 h. Potency, µM (top dose mostly 56.7 µM), most hits filed as cytotoxic; further: nearly all actives have a fitted effect of over 40% in size
ATXN2 expr inh: inhibitors of ATXN2 expression; HEK-293 ATXN2-luciferase reporter, luminescence, 24 h; Potency, µM (highest dose often 57 µM), for inactives: top-dose activity change, negative = inhibition, usual class: inhibitors; 360,000 tested, 0.72% active; AID 1745845; further: on the % scale 0 is the no-effect control and ±100 the full control effect; nearly all actives have a fitted effect of over 55% in size
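qHTS (up to 57 uM final) was run with 24 h compound exposure of reporter cells at 37 °C. Each well was multiplexed: SteadyGlo luminescence measured ATXN2-luciferase expression after a fluorogenic Gly-Phe-AFC viability readout (25 uM final).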
TGFb SMAD3 inh: TGF-b pathway inhibition; HepG2 CAGA-GFP TGF-b/SMAD3 reporter, GFP fluorescence, 18 h; TGF-beta stimulated, 500 pg/mL final; Potency, µM (doses to about 46.1 µM), for the others: top-dose activity, negative = inhibition, most hits filed as inhibitors; 410,000 tested, 1.2% active; further: on the % scale 0 is the no-effect control and ±100 the full control effect; nearly all actives have a fitted effect of over 65% in size
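HEPG2 CAGA-GFP reporter cells (1000/well, DMEM with 1% FBS) received compounds, then recombinant TGF-beta at 500 pg/mL final for 18 hours at 37 degrees C. Per-cell GFP summed per well was normalised to unstimulated and stimulated DMSO controls before curve fitting.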
RORg inh: blocks mouse ROR gamma transcriptional activity | AID 2551 | Drosophila S2 Gal4-RORgamma UAS-luciferase reporter, 20 h | P51450 | 310,000 tested, 5.4% active | Potency, µM (doses to about 53.6 µM), inactives show top-dose activity change, negative = inhibition, hits mostly inhibitors; further: on the % scale 0 is the no-effect control and ±100 the full control effect; nearly all actives have a fitted effect of over 60% in size
Target sequence (P51450 whole entry, looked up, the tested form may be a part): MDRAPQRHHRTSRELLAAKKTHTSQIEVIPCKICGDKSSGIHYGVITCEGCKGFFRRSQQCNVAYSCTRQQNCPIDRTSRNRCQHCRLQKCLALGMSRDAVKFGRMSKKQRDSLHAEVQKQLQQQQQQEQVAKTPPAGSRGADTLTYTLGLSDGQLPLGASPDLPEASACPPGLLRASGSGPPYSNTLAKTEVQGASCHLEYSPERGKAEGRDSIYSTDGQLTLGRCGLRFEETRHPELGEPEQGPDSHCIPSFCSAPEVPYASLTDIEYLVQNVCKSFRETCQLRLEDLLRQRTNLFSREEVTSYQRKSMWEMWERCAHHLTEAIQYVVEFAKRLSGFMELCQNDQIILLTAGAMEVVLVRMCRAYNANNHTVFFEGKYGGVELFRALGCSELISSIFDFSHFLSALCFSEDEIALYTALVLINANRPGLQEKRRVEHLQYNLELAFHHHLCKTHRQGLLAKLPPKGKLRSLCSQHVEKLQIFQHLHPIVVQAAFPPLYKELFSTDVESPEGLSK
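Stable Schneider cell line, Gal4 DNA-binding domain fused to ROR gamma, UAS-luciferase. Cmpd 1 hr RT → CuSO4 700 uM final → 20 hr RT → luciferase reagent 10 min → luminescence.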
An asterisk follows results filed as active; i = inactive; u = inconclusive; x = not tested or not shown; [ ] = dose if it differs, or a comment. The call rests on the fitted dose curve; in most records, active means well fitted curve in the direction sought with a large enough effect; inconclusive means small, poorly fitted or top-dose-only effect, or another doubt; inactive means no such curve, though single readings can be large; an effect the other way counts as inactive or inconclusive. Potency means the concentration at half of the fitted maximal effect.

SMILES | HepG2 tox | Gal4-VP16 FLuc | S2 tox | ATXN2 expr inh | TGFb SMAD3 inh | RORg inh
c1coc(CNc2nc3ccccc3s2)c1 | -72% | -1% | i | 79% | -30% | -40%
COCCN1C(=O)/C(=C/c2cc3c(cc2Br)OCO3)NC1=S | -5% | u | u | -21% | -27% | 11µM*
CC1(C)S[C@@H]2[C@H](NC(=O)C(c3ccccc3)S(=O)(=O)O)C(=O)N2[C@H]1C(=O)O (some centres undefined) | x | x | i | -4% | x | x
CCOC(=O)c1ccc(N2C(=O)c3n[nH]c(C)c3C2c2ccc(OC)cc2OC)cc1 (centres undefined) | -55% | 0% | i | -18% | u | u
O=C(N/N=C/c1cccs1)c1cccc(NC(=O)c2ccccc2Cl)c1 | 21% | 14µM* | i | u | 8% | u
C[C@@H](CN1C2=NC[C@H](Cc3ccc(O)cc3)N2C[C@H]1Cc1ccc(O)cc1)NC(=O)CCC1CCCCC1 | 0% | -18% | i | 13% | 0% | -6%
C=CCC(C)(O)C#Cc1ccccc1 (centres undefined) | x | 1% | x | x | x | -6%
CCC(C)[C@H]1CNC(=S)N1CCC12CC3CC(CC(C3)C1)C2 (some centres undefined) | -4% | 2.8µM* | u | u | 12% | 0.89µM*
Cn1c(C23CC4CC(CC(C4)C2)C3)n[nH]c1=S | -5% | 8.9µM* | i | 0% | -5% | 5µM*
COc1ccc(NS(=O)(=O)c2cccc(NC(=O)C3=NN(c4ccccc4)C(=O)CC3)c2)cc1 | -21% | 11µM* | i | x | u | u
O=C(c1cnn(-c2nccc(-c3ccccc3F)n2)c1C1CC1)N1CCCCC1c1cccnc1 (centres undefined) | x | x | i | x | x | x
Cc1ccc(NC(=O)CN2C(=O)CSc3ccc(S(=O)(=O)N4CCCC4)cc32)cc1F | -14% | x | x | x | u | x
CCN(CC)c1ccc(/C=C2\C=Cc3ccccc32)cc1 | -6% | x | x | x | 9% | x
C=C1C=C(C(F)F)n2ncc(C(=O)NCc3ccc(OC)c(OC)c3)c2N1 | 10% | x | x | x | -4% | x
NC(Cc1ccc(Cl)cc1)c1csc(Nc2ccc(C(=O)c3ccccc3)cc2)n1 (centres undefined) | 10µM* | x | x | u | 11µM* | x
C/C=C(/C)C(=O)O[C@H]1CC(C)=CC(=O)[C@@]2(C)CC[C@@](O)(C(C)C)[C@H]12 | -13% | -5% | x | x | 0% | -8%
O=C(c1cc(COc2ccc3ncccc3c2)on1)N1CCC[C@H]1CO | -2% | 5µM* | u | 11% | u | u
COc1cccc(-c2cc(C(=O)N3CCc4ccccc4C3)[nH]n2)c1 | 1% | -11% | i | 45% | 5% | 1.1µM*
Cc1ccc2cc(CN(CC3CCCO3)C(=O)NC3CCCCC3)c(=O)[nH]c2c1C (centres undefined) | -27% | u | i | -6% | 7% | 3.2µM*
O=C(N/N=C\C=C\c1ccc2c(c1)OCO2)c1ccc(F)cc1 | 6% | 5.6µM* | i | 2% | 8% | 2.2µM*
C1=C(CCNCC2CC2)CCCC1 | -14% | -6% | i | -1% | -1% | 5µM*
CC1=NN(C(N)=S)C(=O)C1N=Nc1cccc(Cl)c1C (centres undefined) | -4% | 1µM* | u | x | 14% | 0.35µM*
COC(=O)c1c(NC(=O)Cc2ccccc2)sc(C)c1C | -6% | 15% | u | 8% | 37% | 15%
COC(=O)c1nn(C23CC4CC(CC(C4)C2)C3)c2c1C(=O)N(c1ccc(Br)cc1)C2=O | 7% | 5.6µM* | i | -19% | 4% | -13%
CCCCc1ccc(NC(=S)NCc2ccc(OC)cc2)cc1 | -40% | u | i | x | 10µM* | 4µM*
SMILES | HepG2 tox | Gal4-VP16 FLuc | S2 tox | ATXN2 expr inh | TGFb SMAD3 inh | RORg inh
COc1cccc(C2(CC(=O)N3CCN(c4ccccc4O)CC3)CC(=O)N(C3CCCC3)C2=O)c1 (centres undefined) | x | x | i | x | x | x
Cc1cccc(C(=O)NCC2Cc3cc(F)cc(-c4cnccn4)c3O2)n1 (centres undefined) | x | x | i | x | x | x
Cc1ccc(C(=O)N(Cc2cc3cc4c(cc3nc2N2CCOCC2)CCC4)CC2CCCO2)s1 (centres undefined) | x | x | i | x | x | x
COc1ccc(C(=O)Nc2ccccc2N2CCOCC2)cc1[N+](=O)[O-] | -16% | -3% | i | -5% | -4% | -5%
CCOc1ccc(NC(=O)CN(C)C(=O)c2cn(-c3ccc(F)cc3)nc2-c2cccc(OC)c2)cc1OCC | -13% | x | i | u | u | x
CC(C)(CN1CCCC1)NS(=O)(=O)c1ccc(Cl)cc1 | -3% | -10% | i | -9% | 6% | -26%
COc1cc(/C=N/Nc2ncc(C(F)(F)F)cc2Cl)cc(OC)c1OC | -1% | 20µM* | i | x | -29% | u
CCSc1nc2ccccc2n1CC(N)=O | 9% | -15% | i | 0% | 40% | -34%
COc1ccc(C(=O)N/N=C/c2cc3ccccc3[nH]c2=S)cc1 | -60% | 8.9µM* | i | -7% | 12% | 8.9µM*
COc1cc2[nH]c(=S)n(C3CCN(Cc4ccccc4)CC3)c(=O)c2cc1OC | -4% | u | i | -21% | -7% | u
Cc1nn(-c2ccc(NC(=O)c3ccncc3)cc2)c(C)c1Cl | -17% | 7.9µM* | i | u | -18% | u
Cc1cc([N+](=O)[O-])cc(/C=N\NC(=O)C2COc3ccccc3O2)c1O (centres undefined) | -3% | 4.5µM* | u | u | -22% | 2.2µM*
Cc1ccc(S(=O)(=O)NCC23C=CC(O2)C2C(=O)N(c4ccccc4)C(=O)C23)cc1 (centres undefined) | 1% | u | i | 1% | -26% | 8.9µM*
COc1ccc(NC(=O)c2c(NCc3sccc3C)sc3c2CCCC3)c(OC)c1 | -13% | x | u | u | u | x
COc1ccc(CCNC(=O)C(=O)NCC(c2cccs2)S(=O)(=O)c2ccc(C)cc2)cc1 (centres undefined) | -16% | x | i | -5% | 0% | x
